Inconclusive results are not listed. Active and inactive are the calls of the source. Calls follow the shape of the dose curve; as a rule, active = well fitted curve in the direction sought with a large enough effect; inconclusive = small, poorly fitted or top-dose-only effect, or effect the other way, or another doubt; inactive = no such curve, though single readings can be large or run the other way.

This assay is described as follows: Confirmatory redox qHTS assay for identification of artifact compounds. The following applies: Amplex Red/HRP redox cycling with DTT, fluorescence; series mostly up to 39 µM; redox activity vs DA3003: at the top concentration. The source says:
PI: Alexander Tropsha Ph.D. UNC Eshelman School of Pharmacy University of North Carolina, Chapel Hill, North Carolina Hits from high-throughput screening (HTS) of chemical libraries are often false positives due to their interference with the assay detection technology. In response to this problem, we generated the largest publicly available library of chemical liabilities and developed a free webtool to predict HTS artifacts, both of which are described herein. More specifically, we generated, curated, and integrated HTS datasets for thiol reactivity, redox activity, and luciferase (firefly and nano) activity. Using these curated datasets, we developed and validated several Quantitative Structure-Interference Relationship (QSIR) models to predict nuisance behavior. […] These models were employed for virtual profiling of the National Center for Advancing Translational Science's (NCATS) in-house library, and 256 compounds for each assay were selected for the experimental validation of nuisance behavior. The BA for these external predictions ranged from 58 to 78% for compounds within the applicability domains of the models. […] The models developed in this study, along with aggregation models previously developed by our group (SCAM Detective) were implemented in "Liability Predictor," an online tool which may be used as part of chemical library design or for triaging HTS hits. Both the models and the curated datasets are publicly available at https://liability.mml.unc.edu/.
PROTOCOL TABLE SEQUENCE No. (e.g., 1, 2, 3, etc.); […] (e.g., Cells, Incubation, Reagent, etc.); VALUE; DESCRIPTION. 1; Reagent; 3 uL; Amplex Red and HRP mixture. 2; Compounds and control; 16 nL; Kalypsis pin tool (Wako USA) equipped with a 1536-well pin head. 3; Incubation; 15 min. 4; Reagent; 1 uL; […]. 5; Incubation; 30 min. 6; Detection; Fluorescence, ViewLux microplate reader, 525 nm excitation, 598 nm emission. NOTES (numbers refer to Sequence numbers above) 1. 3 uL of a mixture containing Amplex Red (25 uM final concentration) and horseradish peroxidase (HRP; 250 mU/mL final concentration) in assay buffer (HBSS) was dispensed into all wells of a 1536-well assay plate (solid-bottom black plate; Greiner Bio One, Monroe, NC). 2. […] 3. 15 min. incubation at room temperature protected from light. 4. 1 uL of DTT (prepared fresh; final concentration 250 uM) was dispensed for a final assay volume of 4 uL. 5. Plates were centrifuged (121xg, 15 seconds) and incubated for 30 minutes at room temperature protected from light. 6. Samples were read for fluorescence (Ex/Em = 525(20)/598(25) nm) on a ViewLux CCD imager (PerkinElmer). Data were normalized to DMSO (0% activity) and DA3003 (10 uM final concentration; 100% activity) and the resulting percent inhibition data were fitted to a 4-parameter Hill equation using NCATS in-house software.
A general note: Quantitative high-throughput screening tests each substance at several concentrations.
On to `COc1ccccc1CNC(=O)CCC(=O)N1Cc2ccccc2Oc2ncccc21`, for which the “redox activity vs DA3003” value is 3.23% (inactive).

Regarding `O=C(Nc1onc2c1CCCC2)c1ccc(Cl)cc1`, the “redox activity vs DA3003” value is -0.563% (inactive).

As for `CCOC(=O)C1CCN(C(c2ccc(OCC)cc2)c2c(O)cc(C)n(CCOC)c2=O)CC1` (stereo not given), the “redox activity vs DA3003” value is 4.71% (inactive).

`O=C(CCn1c(=O)c2cccn2c2cccnc21)N1CCN(c2ccccc2F)CC1`: the “redox activity vs DA3003” value is 3.64% (inactive).

Turning to `COc1cc2c(NC3CCN(C(C)C)CC3)nc(N3CCCN(C)CC3)nc2cc1OCCOCCN(C)C`, the “redox activity vs DA3003” value was 12.3% (inactive).

For the molecule `O=C(CSc1nnc2scc(-c3ccc(Cl)cc3)n12)Nc1cccc(C(F)(F)F)c1`, the “redox activity vs DA3003” value was -0.385% (inactive).

As for `COc1cc2c(NC3CCN(C)CC3)nc(N3CCCN(C)CC3)nc2cc1OCCCN(C)C`, the “redox activity vs DA3003” value is 12.6% (inactive).

For the molecule `COc1cccc(-c2nc3cc(NC(=O)c4cccnc4)ccc3o2)c1`, the “redox activity vs DA3003” value is 6.77% [at 78.4 µM] (inactive).

With `COc1ccc(C(CNC(=O)c2oc3cc(C)c(C)cc3c2C)N2CCCCC2)cc1` (stereo not given), the “redox activity vs DA3003” value is 3.53% (inactive).

In the case of `COc1ccc(S(=O)(=O)N(CCc2ccccc2)CC(=O)Nc2cc(Cl)ccc2C)cc1`, the “redox activity vs DA3003” value is -0.652% (inactive).

In the case of `O=C(CN1C(=O)CCn2nc(-c3ccccc3)cc21)NCc1ccc(Cl)cc1`, the “redox activity vs DA3003” value is 4.22% (inactive).

With `COc1cc2c(NC3CCN(C)CC3)nc(N3CCCN(C)CC3)nc2cc1OCC1CCCNC1` (stereo not given), the “redox activity vs DA3003” value was 12% (inactive).

As to `COc1ccc(CCNC(=O)c2cc(=O)[nH]c3ccc(S(=O)(=O)N4CCCCC4)cc23)cc1OC`, the “redox activity vs DA3003” value is 3.88% (inactive).

Regarding `Cc1cccc(C)c1NC(=O)CCSCCc1ccccn1`, the “redox activity vs DA3003” value was 4.48% (inactive).

Turning to `O=C1CCc2cc(S(=O)(=O)Nc3cccc(F)c3)ccc2N1`, the “redox activity vs DA3003” value is -0.966% (inactive).

Turning to `Cc1cc(C)cc(-n2ccn(Cc3ccc(F)cc3)c(=O)c2=O)c1`, the “redox activity vs DA3003” value is 0.558% (inactive).

Turning to `COC(=O)c1ccccc1NC(=O)[C@H]1O[C@@H]2OC(C)(C)O[C@@H]2[C@H]2OC(C)(C)O[C@H]21`, the “redox activity vs DA3003” value was 5.32% (inactive).

Take `O=C(Cn1nc2c(cc1=O)CCCC2)Nc1ccc(F)cc1F`: the “redox activity vs DA3003” value is -0.537% (inactive).

As for `O=c1c2ccccc2sn1-c1cc(S(=O)(=O)N2CCOCC2)ccc1N1CCCCC1`, the “redox activity vs DA3003” value was -2.02% (inactive).

In the case of `O=C(COc1ccc(Cl)cc1)Nc1ccc2nc(SCC(=O)N3CCCC3)sc2c1`, the “redox activity vs DA3003” value was 5.51% (inactive).

Consider `Cc1ccc(-c2nc3scc(CCNS(=O)(=O)c4ccc(F)c(C)c4)n3n2)cc1`, for which the “redox activity vs DA3003” value is 1.44% (inactive).

Turning to `CCOc1ccc(CNC(=O)CN2C(=O)CSc3c2c(C)nn3-c2ccccc2)cc1`, the “redox activity vs DA3003” value is 1.23% (inactive).

`COc1cc2c(NC3CCN(C(C)C)CC3)nc(C3CCCCC3)nc2cc1OCCOCCN(C)C`: the “redox activity vs DA3003” value was 6.31% (inactive).

As for `OC[C@H]1O[C@@H]2O[C@H]3[C@H](O)[C@@H](O)[C@@H](O[C@H]4[C@H](O)[C@@H](O)[C@@H](O[C@H]5[C@H](O)[C@@H](O)[C@@H](O[C@H]6[C@H](O)[C@@H](O)[C@@H](O[C@H]7[C@H](O)[C@@H](O)[C@@H](O[C@H]1[C@H](O)[C@H]2O)O[C@@H]7CO)O[C@@H]6CO)O[C@@H]5CO)O[C@@H]4CO)O[C@@H]3CO`, the “redox activity vs DA3003” value is -0.818% (inactive).

As to `Cc1ccc(C(=O)CSc2nc(-c3ccccc3)nc3c2CCCC3)c(C)c1`, the “redox activity vs DA3003” value is -1.81% (inactive).

For the molecule `CC1=C(/C=C/C(C)=C/C=C/C(C)=C\C(=O)O)C(C)(C)CCC1`, the “redox activity vs DA3003” value was 18.1% (inactive).

As for `Cc1ccc(NC(=O)c2ccc3c(c2)NC(=O)c2ccccc2S3)cc1`, the “redox activity vs DA3003” value was 2.26% (inactive).

For the molecule `O=C(Nc1nnc(S(=O)(=O)N2CCCC2)s1)c1ccccc1Cl`, the “redox activity vs DA3003” value was -0.529% (inactive).

Consider `COc1ccc(NC(=O)N2CCc3c(sc4c3CCCC4)C2c2ccccc2OC)cc1` (stereo not given), for which the “redox activity vs DA3003” value is 0.514% (inactive).

`CCOc1ccc(CCNC(=O)c2cnc3c(-c4ccccc4)c(C)nn3c2C)cc1OCC`: the “redox activity vs DA3003” value was 3.51% (inactive).

On to `Cc1ccc(Cl)cc1N1C(=O)N(Cc2ccc(C#N)cc2)c2ccccc2S1(=O)=O`, for which the “redox activity vs DA3003” value was -1.31% (inactive).

`Cc1ccc(C)c(NC(=O)CC2NCCNC2=O)c1` (stereo not given): the “redox activity vs DA3003” value is -0.0323% (inactive).

Consider `COc1ccc(CCNC(=O)Cn2ncc3c(C)n(Cc4ccccc4F)c(C)c3c2=O)cc1OC`, for which the “redox activity vs DA3003” value was 8.43% (inactive).

For `Cc1cccc(NC(=O)CN2C(=O)C(c3ccc(F)cc3)=NC23CCCCCC3)c1`, the “redox activity vs DA3003” value was -0.49% (inactive).

As to `CCOc1ccc2nc(N3CCC(C(=O)Nc4ccc(Br)cc4F)CC3)sc2c1`, the “redox activity vs DA3003” value is 0.802% (inactive).

As for `COc1ccc(NC(=O)CSc2nc(-c3ccccc3)nc3c2Cc2c(CO)cnc(C)c2O3)cc1Cl`, the “redox activity vs DA3003” value was 6.51% (inactive).

With `CCCCCCOc1ccc(CC(=O)O)cc1`, the “redox activity vs DA3003” value was -0.0906% (inactive).

As to `Cc1oc(-c2ccccc2)nc1CNC(=O)Nc1ccccc1`, the “redox activity vs DA3003” value was -0.859% (inactive).

Consider `Cc1nc(S(=O)(=O)N2CCN(c3ccccc3F)CC2)cn1C`, for which the “redox activity vs DA3003” value was 0.568% (inactive).

Turning to `CCC(CC)c1nn2c(=O)cc(COc3ccc(NC(=O)c4ccccc4C)cc3)nc2s1`, the “redox activity vs DA3003” value is -0.612% (inactive).

The values are drawn from PubChem BioAssay AID1845225 (National Center for Advancing Translational Sciences (NCATS), 2023).
